Test systems include RPMI-8226 leukemia; OVCAR-8 ovarian; OVCAR-5 ovarian; OVCAR-4 ovarian; SK-OV-3 ovarian; OVCAR-3 ovarian; HS 578T breast; NCI/ADR-RES ovarian; T-47D breast; MDA-MB-435 melanoma; SW-620 colon; MCF7 breast; HCT-116 colon; HCC-2998 colon; KM12 colon; MDA-MB-468 breast; IGROV1 ovarian; BT-549 breast.
Common to all, as to test: NCI-60 one-dose screen, 48 h (100 = growth as untreated, 0 = no growth, -100 = all killed)
What all share (conditions): 10 µM

The structures appear in SMILES notation. The panel holds about 83,000 compounds, 20% with a hit somewhere; the sample as a whole holds those more often.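 96-well plates, one dose, 48 hours. Percent growth reported; active if below 10.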 A number with no mark means an inactive call. Activity calls are given as the source filed them.

Regarding `Cc1ccc(C(C)C)cc1NC(=O)c1ccccc1N(C)C`, the growth in the test with RPMI-8226 leukemia is 72.6%; in the test with OVCAR-8 ovarian, 101%; with OVCAR-5 ovarian, 86.6%; with OVCAR-4 ovarian, 90%; with SK-OV-3 ovarian, 93.7%; with OVCAR-3 ovarian, 103%. For the same molecule, the growth with HS 578T breast is 110%; in the test on NCI/ADR-RES ovarian it was 74.6%; with T-47D breast, 57.1%; in the test on MDA-MB-435 melanoma, 95%; with SW-620 colon it was 106%; in the test on MCF7 breast, 82.8%. Besides, the growth with HCT-116 colon is 68.3%; in the test on HCC-2998 colon, 96.7%; in the test on KM12 colon it was 86.7%; in the test on MDA-MB-468 breast, 71.9%.

As to `Cc1ccc(CSc2nc(-c3ccc(F)cc3)c(C#N)c(=O)[nH]2)cc1`, the growth was 91.5% with RPMI-8226 leukemia; 97.8% in the test on OVCAR-8 ovarian; 99% in the test with OVCAR-5 ovarian; 96.5% in the test on OVCAR-4 ovarian; 105% in the test with SK-OV-3 ovarian; 113% with IGROV1 ovarian. Also, the growth was 105% in the test on HS 578T breast; 95.9% in the test with NCI/ADR-RES ovarian; 86.5% in the test on T-47D breast; 84.2% in the test with BT-549 breast; 106% in the test on MDA-MB-435 melanoma; 102% in the test on SW-620 colon. Besides, the growth with MCF7 breast was 89.2%; in the test with HCT-116 colon, 98.5%; in the test on KM12 colon it was 97%; in the test on MDA-MB-468 breast it was 126%.

As for `O=C(Nc1ccc(OCC(=O)c2ccccc2)cc1)Nc1ccc(Cl)c(C(F)(F)F)c1`, the growth in the test with RPMI-8226 leukemia is 7.07% (active); in the test on OVCAR-8 ovarian, 29.8%; in the test on OVCAR-5 ovarian, 35.8%; in the test on OVCAR-4 ovarian, 22.9%; in the test with SK-OV-3 ovarian it was 16.4%; in the test on IGROV1 ovarian it was 28.9%. The growth in the test with HS 578T breast was 9.19% (active); in the test with NCI/ADR-RES ovarian, 18.5%; in the test with T-47D breast, 3.26% (active); in the test on BT-549 breast, 33.7%; with MDA-MB-435 melanoma it was -25.4% (active); in the test with SW-620 colon, 32%. Moreover, the growth in the test with MCF7 breast is 35%; with HCT-116 colon it was 29.6%; with HCC-2998 colon, 28.6%; in the test with KM12 colon it was 1.99% (active); in the test on MDA-MB-468 breast, -5.5% (active).

`CN1CCN(c2ccc(C(=O)/C=C/c3ccc(C#N)cc3)cc2)CC1`: the growth in the test with RPMI-8226 leukemia was 5.21% (active); in the test on OVCAR-8 ovarian it was 92%; in the test on OVCAR-4 ovarian it was 85%; with SK-OV-3 ovarian, 86.6%; with IGROV1 ovarian it was 68.1%; with HS 578T breast it was 93.8%. The growth in the test with NCI/ADR-RES ovarian was 80.8%; in the test with T-47D breast, 87.4%; in the test with BT-549 breast, 91.1%; with MDA-MB-435 melanoma it was 28.1%; in the test on SW-620 colon it was 35.5%; in the test on MCF7 breast, 6.57% (active). For the same molecule, the growth is 18% in the test with HCT-116 colon, 47% with HCC-2998 colon, 46.8% in the test with KM12 colon and 26.5% in the test on MDA-MB-468 breast.

Turning to `O=C(Cn1cc(CSc2nnc3oc4ccccc4n23)nn1)Nc1cccc(Cl)c1`, the growth in the test on RPMI-8226 leukemia is 48.5%; in the test on OVCAR-8 ovarian, 74.9%; in the test with OVCAR-4 ovarian, 63.4%; in the test on SK-OV-3 ovarian it was 54.3%; in the test with IGROV1 ovarian, 78.7%; in the test on OVCAR-3 ovarian, 78.5%. Further, the growth was 66.6% in the test with HS 578T breast; 53.4% in the test on NCI/ADR-RES ovarian; 45.2% in the test with T-47D breast; 74.4% in the test on MDA-MB-435 melanoma; 103% with SW-620 colon; 49% in the test with MCF7 breast. Also, the growth is 71.8% with HCT-116 colon, 84.7% with HCC-2998 colon and 70.6% in the test with KM12 colon.

Take `NC(=Nc1ccc(OCCCCCCCCn2ccnn2)cc1)c1ccccc1`: the growth is 24.9% in the test on OVCAR-5 ovarian; 57.1% with OVCAR-4 ovarian; 21.2% with SK-OV-3 ovarian; 25.3% in the test with OVCAR-3 ovarian; 40.7% in the test with HS 578T breast; 40% with T-47D breast. Besides, the growth is 56.6% in the test on BT-549 breast; 32.4% with SW-620 colon; 13.8% in the test on MCF7 breast; 23.8% in the test with HCC-2998 colon; 18.2% with KM12 colon; 24% in the test with MDA-MB-468 breast.

On to `CN1C(=O)/C(=C/c2ccc3ncsc3c2)NC1=NC12CC3CC(CC(O)(C3)C1)C2`, for which the growth with RPMI-8226 leukemia is -7.67% (active); in the test on OVCAR-8 ovarian, 16%; with OVCAR-5 ovarian it was 7.24% (active); in the test with OVCAR-4 ovarian, 32%; in the test with SK-OV-3 ovarian it was 18.6%; in the test with OVCAR-3 ovarian, 0.338% (active). The growth in the test with HS 578T breast is -10.5% (active); in the test with NCI/ADR-RES ovarian, 10.8%; in the test on T-47D breast, 11.7%; in the test on BT-549 breast, -39.9% (active); with MDA-MB-435 melanoma, 27.4%; in the test on SW-620 colon, 5.62% (active). Also, the growth in the test on MCF7 breast was -20.1% (active); with HCT-116 colon, 17.3%; in the test on HCC-2998 colon, 10.1%; with KM12 colon it was 10.4%; with MDA-MB-468 breast, -5.71% (active).

Take `COc1ccc(-c2ccc(/C=N/NC(=O)c3[nH]c4ccc(Br)cc4c3-c3ccccc3)o2)cc1`: the growth in the test on RPMI-8226 leukemia was 18.9%; in the test with OVCAR-8 ovarian it was 37.1%; in the test on OVCAR-5 ovarian, 68.5%; in the test with OVCAR-4 ovarian, 44.2%; with SK-OV-3 ovarian it was 49.2%; with IGROV1 ovarian, 64.6%. Besides, the growth is 28.5% with HS 578T breast; -22.8% (active) in the test on NCI/ADR-RES ovarian; 37.4% in the test with T-47D breast; -45.1% (active) with MDA-MB-435 melanoma; 32.4% with SW-620 colon; 10.3% in the test with MCF7 breast. In addition, the growth with HCC-2998 colon is 63%; in the test with KM12 colon, 39.8%; in the test on MDA-MB-468 breast, -2.91% (active).

On to `CCC(C)S(=O)(=O)c1oc(-c2ccc(C)cc2)nc1S(=O)(=O)c1ccccc1` (stereo unspecified), for which the growth with RPMI-8226 leukemia was -44.5% (active); with OVCAR-8 ovarian, -65.8% (active); in the test on OVCAR-4 ovarian, -83.7% (active); with SK-OV-3 ovarian it was 65.5%; with IGROV1 ovarian, -92.9% (active); in the test on OVCAR-3 ovarian it was -81.1% (active). Further, the growth is -12.1% (active) with HS 578T breast; -55.2% (active) in the test on NCI/ADR-RES ovarian; -73.5% (active) with T-47D breast; -13.3% (active) in the test with BT-549 breast; -98.2% (active) in the test on MDA-MB-435 melanoma; -38.6% (active) in the test with SW-620 colon. The growth was -56.5% (active) in the test with MCF7 breast; -6.96% (active) in the test with HCT-116 colon; -84.6% (active) in the test on HCC-2998 colon; -65% (active) in the test with KM12 colon; -93.4% (active) with MDA-MB-468 breast.

These data come from PubChem BioAssay (NCI).
